Measurements from the supplement of paper PMC10849652.
Of roughly 7,900 targets only a part is listed; those with a hit were picked by preference. About 0.6% of all pairs of compound and target were hits.

Legend:
Assay in all cases: log2 fold change, soluble protein after heating vs DMSO (PISA); higher = thermal stabilisation; K562 cells, 10 uM, 30 min; active = over 0.2 and 3.5 SD of the protein, either way, in both replicates (recomputed)
[1] = compound: Cc1ccc(NC(=O)c2ccc(CN3CC[C@H](N(C)C)C3)c(C(F)(F)F)c2)cc1Nc1nccc(-c2cncnc2)n1 [bafetinib]
Outline: (§1)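 K562 cells at 2×10^6 cells/mL were treated with 10 μM compound for 30 min. Aliquots were heated for 3 min across 48°C-58°C, pooled, and extracted in PBS with 0.5% NP-40 at 4°C; soluble protein was the supernatant after 21,000xg for 90 min. Soluble protein was quantified by TMTpro 16plex LC-MS/MS with channel sums equalised, and reported as log2 fold change in thermal stability against DMSO controls, with values from duplicates.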

[2] = compound: Cc1cccc(CC(=O)N2CCc3c2ccc(-c2cn(C)c4ncnc(N)c24)c3F)n1
Outline: as §1

[3] = compound: Cc1cn(-c2cc(NC(=O)c3ccc(C)c(Nc4nccc(-c5cccnc5)n4)c3)cc(C(F)(F)F)c2)cn1 [nilotinib]
Outline: as §1

[4] = compound: Cc1nc(Nc2n[nH]c3c2CN(C(=O)N[C@H](CN(C)C)c2ccccc2)C3(C)C)c2sccc2n1
Outline: as §1

[5] = compound: Cc1nc(Nc2ncc(C(=O)Nc3c(C)cccc3Cl)s2)cc(N2CCN(CCO)CC2)n1 [dasatinib]
Outline: as §1

[6] = compound: Cc1ncc(-c2ccnc(Nc3ccc(S(C)(=O)=O)cc3)n2)n1C(C)C
Outline: as §1

[7] = compound: Cn1cc(-c2ccc3c(c2)CCN3C(=O)Cc2cccc(C(F)(F)F)c2)c2c(N)ncnc21
Outline: as §1

[8] = compound: Cn1cc(-c2ccc3nnc(C(F)(F)c4ccc5ncccc5c4)n3n2)cn1
Outline: as §1

[9] = compound: Cn1cncc1[C@@](N)(c1ccc(Cl)cc1)c1ccc2c(c1)c(-c1cccc(Cl)c1)cc(=O)n2C [tipifarnib]
Outline: as §1

[10] = compound: FC(F)(F)c1ccc(/C=C/c2nc(COc3ccc(CCCCn4ccnn4)cc3)co2)cc1 [mubritinib]
Outline: as §1

[11] = compound: NC(=O)Nc1cc(-c2cccc(F)c2)sc1C(=O)N[C@H]1CCCNC1
Outline: as §1

[12] = compound: NC(=O)c1cnc(N[C@@H]2CCCC[C@@H]2N)nc1Nc1cccc(-n2nccn2)c1
Outline: as §1

[13] = compound: NC1(c2ccc(-c3nc4ccn5c(=O)[nH]nc5c4cc3-c3ccccc3)cc2)CCC1
Outline: as §1

[14] = compound: NCC(=O)Nc1ccc(-n2nc(C(F)(F)F)cc2-c2ccc3c(ccc4ccccc43)c2)cc1
Outline: as §1

[15] = compound: Nc1ccccc1NC(=O)c1ccc(CNC(=O)OCc2cccnc2)cc1 [entinostat]
Outline: as §1

[16] = compound: O=C(CCCCCCC(=O)Nc1ccccc1)NO [vorinostat]
Outline: as §1

[17] = compound: O=C(CCCCCCNC(=O)c1cnc(N(c2ccccc2)c2ccccc2Cl)nc1)NO [citarinostat]
Outline: as §1

[18] = compound: O=C(O)c1ccc2c(c1)nc(Nc1cccc(Cl)c1)c1ccncc12 [silmitasertib]
Outline: as §1

[19] = compound: O=C1NC(=O)C(c2cnc3ccccn23)=C1c1cn2c3c(cc(F)cc13)CN(C(=O)N1CCCCC1)CC2
Outline: as §1

[20] = compound: c1cc(OCCN2CCCCC2)cc(-c2n[nH]c3ccc(-c4nnc[nH]4)cc23)c1
Outline: as §1

Measured: log2 fold change

DHRS1 (UniProt Q96LJ7)
Chain of UniProt Q96LJ7 (Q96LJ7 whole entry, looked up): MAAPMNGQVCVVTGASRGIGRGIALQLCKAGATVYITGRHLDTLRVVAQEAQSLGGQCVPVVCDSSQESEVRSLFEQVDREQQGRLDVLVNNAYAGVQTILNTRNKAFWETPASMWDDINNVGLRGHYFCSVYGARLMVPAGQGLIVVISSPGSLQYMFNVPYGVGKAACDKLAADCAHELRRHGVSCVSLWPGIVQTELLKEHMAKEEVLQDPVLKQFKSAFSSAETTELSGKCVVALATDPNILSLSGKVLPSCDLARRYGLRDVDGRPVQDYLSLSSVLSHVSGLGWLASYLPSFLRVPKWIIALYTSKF
inactive: [1] 0.352 | [2] 0.316 | [3] 0.638 | [4] -0.076 | [5] 0.02 | [6] -0.14 | [8] -0.106 | [9] 0.717 | [10] 0.178 | [11] -0.118 | [12] -0.047 | [13] 0.184 | [14] 0.095 | [15] -0.082 | [16] -0.098 | [17] -0.237 | [18] 0 | [20] 0.291
active: [7] 1.1 | [19] 0.834

CTSC (UniProt P53634)
Chain of UniProt P53634 (P53634 whole entry, looked up): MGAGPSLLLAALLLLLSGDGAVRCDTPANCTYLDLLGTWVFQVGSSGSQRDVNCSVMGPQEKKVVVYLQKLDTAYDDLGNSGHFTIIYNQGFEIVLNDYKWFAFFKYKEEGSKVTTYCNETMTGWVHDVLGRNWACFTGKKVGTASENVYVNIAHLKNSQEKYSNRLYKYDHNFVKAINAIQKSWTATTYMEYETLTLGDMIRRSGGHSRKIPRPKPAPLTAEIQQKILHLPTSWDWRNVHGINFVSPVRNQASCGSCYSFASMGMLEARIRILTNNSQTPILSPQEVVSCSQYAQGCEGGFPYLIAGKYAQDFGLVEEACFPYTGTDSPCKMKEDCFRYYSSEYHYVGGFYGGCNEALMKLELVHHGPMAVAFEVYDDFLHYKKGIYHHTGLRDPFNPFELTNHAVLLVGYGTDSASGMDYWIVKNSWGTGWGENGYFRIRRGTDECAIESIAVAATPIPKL
active: [1] -0.452
inactive: [2] -0.004 | [3] -0.008 | [4] 0 | [5] 0.046 | [6] -0.033 | [7] 0.041 | [8] 0.004 | [9] -0.039 | [10] 0.056 | [11] 0.019 | [12] -0.015 | [13] -0.11 | [14] 0.086 | [15] -0.053 | [16] -0.016 | [17] 0.015 | [18] -0.053 | [19] -0.057 | [20] 0.063

FAM114A2 (UniProt Q9NRY5)
Chain of UniProt Q9NRY5 (Q9NRY5 whole entry, looked up): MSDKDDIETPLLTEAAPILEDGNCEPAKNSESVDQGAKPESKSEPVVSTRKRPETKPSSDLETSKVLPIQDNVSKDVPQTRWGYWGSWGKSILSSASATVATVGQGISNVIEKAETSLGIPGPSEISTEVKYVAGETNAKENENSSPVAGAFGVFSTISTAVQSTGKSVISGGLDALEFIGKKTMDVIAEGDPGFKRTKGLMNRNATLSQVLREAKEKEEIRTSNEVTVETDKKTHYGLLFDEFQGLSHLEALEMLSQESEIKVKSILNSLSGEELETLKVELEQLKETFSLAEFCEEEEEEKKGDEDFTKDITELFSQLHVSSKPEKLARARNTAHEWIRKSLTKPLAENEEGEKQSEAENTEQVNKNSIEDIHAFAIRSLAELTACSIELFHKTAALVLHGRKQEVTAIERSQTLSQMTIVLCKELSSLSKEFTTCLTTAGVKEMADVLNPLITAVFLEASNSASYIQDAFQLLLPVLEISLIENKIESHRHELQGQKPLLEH
inactive: [1] -0.094 | [2] 0.025 | [3] -0.035 | [4] -0.032 | [5] -0.083 | [6] 0.004 | [7] 0.001 | [8] 0.019 | [9] -0.002 | [10] 0.055 | [11] 0.023 | [12] -0.089 | [13] -0.151 | [14] -0.062 | [15] 0.051 | [16] 0.034 | [17] 0.05 | [18] 0.02 | [19] -0.016 | [20] -0.013

EXTL2 (UniProt Q9UBQ6)
Chain of UniProt Q9UBQ6 (Q9UBQ6 whole entry, looked up): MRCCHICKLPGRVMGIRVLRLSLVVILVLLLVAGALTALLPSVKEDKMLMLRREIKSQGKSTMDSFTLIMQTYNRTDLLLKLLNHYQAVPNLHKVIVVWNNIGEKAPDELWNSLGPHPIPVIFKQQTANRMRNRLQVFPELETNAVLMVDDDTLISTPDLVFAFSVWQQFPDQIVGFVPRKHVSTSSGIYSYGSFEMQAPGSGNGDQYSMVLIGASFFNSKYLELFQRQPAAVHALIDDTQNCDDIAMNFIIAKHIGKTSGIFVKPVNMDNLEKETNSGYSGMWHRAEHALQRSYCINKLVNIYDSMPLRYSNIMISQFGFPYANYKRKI
inactive: [1] -0.041 | [2] 0.021 | [3] -0.02 | [4] 0.006 | [5] -0.008 | [6] -0.059 | [7] -0.039 | [8] -0.064 | [9] 0.014 | [10] 0.029 | [11] -0.051 | [12] -0.033 | [13] -0.018 | [14] 0.039 | [15] -0.01 | [16] 0.019 | [17] -0.044 | [18] -0.011 | [19] 0.003 | [20] -0.223

DTNBP1 (UniProt Q96EV8)
Chain of UniProt Q96EV8 (Q96EV8 whole entry, looked up): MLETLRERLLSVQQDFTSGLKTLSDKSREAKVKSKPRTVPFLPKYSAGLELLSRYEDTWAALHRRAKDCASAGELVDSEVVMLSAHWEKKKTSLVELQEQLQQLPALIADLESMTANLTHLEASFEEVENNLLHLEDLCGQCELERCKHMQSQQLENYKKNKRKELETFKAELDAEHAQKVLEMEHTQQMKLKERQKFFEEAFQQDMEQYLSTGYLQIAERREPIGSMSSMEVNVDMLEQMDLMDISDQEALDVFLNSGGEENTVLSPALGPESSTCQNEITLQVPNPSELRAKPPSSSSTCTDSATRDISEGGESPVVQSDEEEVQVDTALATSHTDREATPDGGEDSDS
inactive: [1] 0.014 | [2] 0.004 | [3] -0.047 | [4] -0.027 | [5] 0.072 | [6] 0.016 | [7] 0.053 | [8] 0.036 | [9] -0.083 | [10] -0.081 | [11] -0.022 | [12] -0.011 | [13] -0.038 | [14] -0.063 | [15] 0.033 | [16] 0.091 | [17] -0.001 | [18] -0.013 | [19] -0.032 | [20] -0.042

DDX4 (UniProt Q9NQI0)
inactive: [1] 0.244 | [2] -0.511 | [3] -0.172 | [4] -0.187 | [5] 0.107 | [6] -0.068 | [7] -0.217 | [8] 0.052 | [9] 0.268 | [10] -0.484 | [12] 0.01 | [13] 0.297 | [14] -0.35 | [15] -0.405 | [16] -0.253 | [17] -0.146 | [18] 0.171 | [19] -0.273 | [20] -0.194
active: [11] -1.13

EOGT (UniProt Q5NDL2)
Chain of UniProt Q5NDL2 (Q5NDL2 whole entry, looked up): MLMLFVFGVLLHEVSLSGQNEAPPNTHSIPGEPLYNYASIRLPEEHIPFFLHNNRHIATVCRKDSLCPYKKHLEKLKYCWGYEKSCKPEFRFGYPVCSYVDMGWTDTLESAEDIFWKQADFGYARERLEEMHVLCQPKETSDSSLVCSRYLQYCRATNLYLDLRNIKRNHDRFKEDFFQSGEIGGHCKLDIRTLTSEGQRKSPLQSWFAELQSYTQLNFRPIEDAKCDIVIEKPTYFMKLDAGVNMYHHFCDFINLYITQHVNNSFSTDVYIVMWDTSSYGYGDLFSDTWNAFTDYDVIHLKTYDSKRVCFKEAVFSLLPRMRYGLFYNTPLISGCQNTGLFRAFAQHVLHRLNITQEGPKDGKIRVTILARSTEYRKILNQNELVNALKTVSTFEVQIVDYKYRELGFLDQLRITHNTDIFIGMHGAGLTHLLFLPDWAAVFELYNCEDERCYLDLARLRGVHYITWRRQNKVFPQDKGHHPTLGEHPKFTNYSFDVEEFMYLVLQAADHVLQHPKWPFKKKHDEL
inactive: [1] -0.009 | [2] -0.025 | [3] -0.044 | [4] 0.055 | [5] -0.052 | [6] -0.005 | [7] -0.082 | [8] -0.038 | [9] 0.029 | [10] -0.021 | [11] -0.008 | [12] -0.063 | [13] -0.045 | [14] -0.011 | [15] 0.031 | [16] -0.092 | [17] -0.016 | [18] 0.038 | [19] 0.009 | [20] -0.063

EGLN1 (UniProt Q9GZT9)
Chain of UniProt Q9GZT9 (Q9GZT9 whole entry, looked up): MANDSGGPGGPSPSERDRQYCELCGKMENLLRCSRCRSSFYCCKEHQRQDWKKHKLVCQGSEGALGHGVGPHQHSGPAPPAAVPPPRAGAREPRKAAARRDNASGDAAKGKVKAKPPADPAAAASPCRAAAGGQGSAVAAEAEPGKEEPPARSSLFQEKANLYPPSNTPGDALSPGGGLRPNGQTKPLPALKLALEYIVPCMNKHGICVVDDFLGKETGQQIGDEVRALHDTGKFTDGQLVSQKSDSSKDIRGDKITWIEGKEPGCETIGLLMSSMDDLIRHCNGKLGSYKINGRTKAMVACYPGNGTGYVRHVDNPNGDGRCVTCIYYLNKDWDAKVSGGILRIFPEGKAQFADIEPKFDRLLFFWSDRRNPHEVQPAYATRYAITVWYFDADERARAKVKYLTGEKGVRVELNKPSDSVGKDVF
inactive: [1] -0.031 | [2] -0.018 | [3] 0.066 | [4] -0.026 | [5] -0.073 | [6] -0.036 | [7] -0.01 | [8] 0.017 | [9] 0.016 | [10] -0.116 | [11] 0.095 | [12] -0.016 | [13] -0.043 | [14] -0.029 | [15] -0.009 | [16] 0.021 | [17] 0.034 | [18] 0.024 | [19] 0.014 | [20] -0.178

EIF4A1 (UniProt P60842)
Chain of UniProt P60842 (P60842 whole entry, looked up): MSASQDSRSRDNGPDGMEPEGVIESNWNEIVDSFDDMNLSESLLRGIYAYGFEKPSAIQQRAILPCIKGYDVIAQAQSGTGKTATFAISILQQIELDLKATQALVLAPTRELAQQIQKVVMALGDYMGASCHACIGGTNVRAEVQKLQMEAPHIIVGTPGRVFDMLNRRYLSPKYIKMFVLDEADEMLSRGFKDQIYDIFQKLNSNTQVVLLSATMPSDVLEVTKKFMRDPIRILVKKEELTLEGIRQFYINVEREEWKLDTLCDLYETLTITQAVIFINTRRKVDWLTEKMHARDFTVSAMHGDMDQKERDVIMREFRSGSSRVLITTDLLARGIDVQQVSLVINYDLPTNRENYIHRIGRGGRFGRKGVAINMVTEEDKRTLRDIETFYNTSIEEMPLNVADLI
inactive: [1] 0.032 | [2] 0.014 | [3] -0.135 | [4] -0.063 | [5] -0.114 | [6] -0.047 | [7] 0.036 | [8] -0.022 | [9] -0.058 | [10] -0.08 | [11] 0.148 | [12] -0.08 | [13] -0.029 | [14] -0.044 | [15] 0.079 | [16] 0.068 | [17] 0.088 | [18] -0.01 | [19] -0.01 | [20] -0.05

DOHH (UniProt Q9BU89)
Chain of UniProt Q9BU89 (Q9BU89 whole entry, looked up): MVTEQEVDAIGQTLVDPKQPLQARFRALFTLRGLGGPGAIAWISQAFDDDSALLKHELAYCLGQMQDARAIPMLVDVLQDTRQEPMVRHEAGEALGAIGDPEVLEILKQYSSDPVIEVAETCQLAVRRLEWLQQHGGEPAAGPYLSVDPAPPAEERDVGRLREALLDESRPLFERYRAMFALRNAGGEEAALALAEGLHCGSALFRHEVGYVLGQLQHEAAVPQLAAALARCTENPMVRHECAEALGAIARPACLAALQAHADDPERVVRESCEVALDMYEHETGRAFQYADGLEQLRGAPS
inactive: [2] 0.008 | [3] 0.035 | [4] -0.169 | [5] 0.013 | [6] -0.054 | [7] -0.089 | [8] 0.022 | [9] 0.014 | [10] 0.03 | [11] 0.043 | [12] 0.056 | [13] 0.278 | [14] 0.009 | [15] -0.106 | [16] -0.04 | [17] 0.017 | [18] 0.047 | [19] 0.153 | [20] 0.283
active: [1] 0.653

FAM83D (UniProt Q9H4H8)
inactive: [1] -0.022 | [2] 0.145 | [3] -0.069 | [4] -0.088 | [5] -0.241 | [6] 0.016 | [7] -0.073 | [8] -0.027 | [9] -0.107 | [10] 0.023 | [11] -0.031 | [12] -0.073 | [13] -0.072 | [14] 0.075 | [15] 0.008 | [16] 0.066 | [17] 0.115 | [18] 0.048 | [19] -0.058 | [20] 0.059

FAF2 (UniProt Q96CS3)
Chain of UniProt Q96CS3 (Q96CS3 whole entry, looked up): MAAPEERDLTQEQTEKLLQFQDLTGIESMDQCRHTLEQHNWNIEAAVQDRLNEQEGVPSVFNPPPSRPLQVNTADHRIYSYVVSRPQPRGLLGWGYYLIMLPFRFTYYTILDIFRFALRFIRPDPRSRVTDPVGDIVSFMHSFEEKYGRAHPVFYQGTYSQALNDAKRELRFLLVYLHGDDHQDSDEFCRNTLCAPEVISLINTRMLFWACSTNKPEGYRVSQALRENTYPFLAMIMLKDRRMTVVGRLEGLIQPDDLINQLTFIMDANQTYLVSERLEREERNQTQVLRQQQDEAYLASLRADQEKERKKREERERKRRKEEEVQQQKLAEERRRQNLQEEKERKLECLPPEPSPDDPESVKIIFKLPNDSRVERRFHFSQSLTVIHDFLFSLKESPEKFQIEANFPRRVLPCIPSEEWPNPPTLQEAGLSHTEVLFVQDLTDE
inactive: [1] -0.058 | [2] -0.022 | [3] -0.042 | [4] -0.049 | [5] -0.075 | [6] 0 | [7] 0.017 | [8] -0.04 | [9] -0.021 | [10] -0.011 | [11] -0.016 | [12] -0.038 | [13] -0.038 | [14] -0.027 | [15] 0.021 | [16] 0.092 | [17] 0.015 | [18] 0.007 | [19] -0.054 | [20] -0.018

DTYMK (UniProt P23919)
Chain of UniProt P23919 (P23919 whole entry, looked up): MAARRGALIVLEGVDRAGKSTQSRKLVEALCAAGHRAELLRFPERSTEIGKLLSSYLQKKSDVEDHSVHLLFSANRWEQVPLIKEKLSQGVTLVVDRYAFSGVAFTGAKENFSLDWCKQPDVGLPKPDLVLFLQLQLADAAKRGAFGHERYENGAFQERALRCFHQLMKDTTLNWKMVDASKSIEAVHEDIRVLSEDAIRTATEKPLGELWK
inactive: [1] 0.044 | [2] 0.007 | [3] 0.042 | [4] 0.041 | [5] -0.151 | [6] -0.029 | [7] 0.045 | [8] 0.002 | [9] -0.019 | [10] 0.078 | [11] 0.005 | [12] -0.011 | [13] -0.169 | [14] -0.014 | [15] -0.035 | [16] 0.043 | [17] 0.047 | [18] -0.04 | [19] -0.058 | [20] -0.071

DMXL1 (UniProt Q9Y485)
inactive: [1] -0.14 | [2] -0.034 | [3] -0.002 | [4] 0.018 | [5] -0.099 | [6] -0.012 | [7] 0.021 | [8] 0.021 | [9] -0.035 | [10] -0.053 | [11] -0.026 | [12] -0.075 | [13] -0.052 | [14] -0.015 | [15] 0.033 | [16] 0.069 | [17] 0.005 | [18] 0.04 | [19] -0.007 | [20] -0.071

CTSB (UniProt P07858)
inactive: [2] -0.038 | [3] 0.001 | [4] -0.028 | [5] -0.008 | [6] -0.029 | [7] 0.014 | [8] 0.033 | [9] 0.008 | [10] -0.007 | [11] -0.013 | [12] -0.043 | [14] 0.005 | [15] -0.047 | [16] 0.016 | [17] -0.015 | [18] 0.002 | [19] -0.067 | [20] -0.07
active: [1] -0.842 | [13] -0.283

DHCR7 (UniProt Q9UBM7)
Chain of UniProt Q9UBM7 (Q9UBM7 whole entry, looked up): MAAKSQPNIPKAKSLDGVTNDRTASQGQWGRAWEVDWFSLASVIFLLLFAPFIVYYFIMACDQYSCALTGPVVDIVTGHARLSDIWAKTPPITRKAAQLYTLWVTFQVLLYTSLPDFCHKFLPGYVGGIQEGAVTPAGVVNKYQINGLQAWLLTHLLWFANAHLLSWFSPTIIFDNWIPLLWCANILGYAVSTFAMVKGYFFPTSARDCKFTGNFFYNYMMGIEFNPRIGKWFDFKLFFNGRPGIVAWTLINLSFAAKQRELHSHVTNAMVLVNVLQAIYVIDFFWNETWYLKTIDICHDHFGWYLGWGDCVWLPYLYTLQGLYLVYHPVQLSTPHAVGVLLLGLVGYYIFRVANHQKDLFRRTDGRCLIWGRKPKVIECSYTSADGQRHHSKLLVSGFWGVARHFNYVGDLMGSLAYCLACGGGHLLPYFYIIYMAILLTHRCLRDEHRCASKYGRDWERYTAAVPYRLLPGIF
inactive: [2] -0.005 | [3] -0.282 | [4] -0.005 | [5] -0.109 | [6] 0.05 | [7] 0.257 | [8] -0.016 | [9] -0.167 | [10] 0.166 | [11] 0.08 | [12] 0.014 | [13] 0.239 | [14] -0.134 | [15] 0.082 | [16] 0.03 | [17] -0.023 | [18] -0.084 | [19] -0.04 | [20] -0.026
active: [1] 0.428
